“And” between values parts separate entries of the source, which are not always exact repeats. Equal values may be shown once. Records with an inconclusive call do not appear. The source made the active and inactive calls. Unless noted, the limit is not given here; nearly all actives have AC50 up to about 26 µM.
Experiments:
[1] = growth inhibition of DIPG glioma cells, dose response, cell-based, SU-DIPG-XVII, MIPE5.0, CellTiter-Glo, qHTS (AID 1347060); details: SU-DIPG-XVII viability, CellTiter-Glo ATP luminescence;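 as to AC50: cells exposed to compound for 48 hours before viability readout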
[2] = growth inhibition of DIPG glioma cells, dose response, cell-based, SU-DIPG-XIII, MIPE4.0, CellTiter-Glo, qHTS (AID 1347061; cut-off not given, nearly all actives have AC50 up to about 37 µM;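 also: cells exposed to compound for 48 hours before readout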); details: SU-DIPG-XIII viability, CellTiter-Glo ATP luminescence
[3] = growth inhibition of DIPG glioma cells, dose response, cell-based, JHH-DIPG-1, MIPE4.0, CellTiter-Glo, qHTS (AID 1347062; cut-off not given, nearly all actives have AC50 up to about 27 µM;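 as to AC50: cells exposed to compound for two days before readout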); details: JHH-DIPG-1 viability, CellTiter-Glo ATP luminescence
[4] = growth inhibition of DIPG glioma cells, dose response, cell-based, SU-DIPG-IV, MIPE4.0, CellTiter-Glo, qHTS (AID 1347063; cut-off not given, nearly all actives have AC50 up to about 30 µM;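 also: compound exposure lasted 48 hours before the viability readout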); details: SU-DIPG-IV viability, CellTiter-Glo ATP luminescence
[5] = growth inhibition of DIPG glioma cells, dose response, cell-based, SU-DIPG-XIII, MIPE5.0, CellTiter-Glo, qHTS (AID 1347064; cut-off not given, nearly all actives have AC50 up to about 23 µM;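 as to AC50: cells exposed to compound for 48 hours before the viability read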); details: SU-DIPG-XIII viability, CellTiter-Glo ATP luminescence
[6] = viability loss in pontine glioma line – cell-based, SU-DIPG-XXV, MIPE5.0, CellTiter-Glo, qHTS, dose response (AID 1347065); details: CellTiter-Glo ATP luminescence;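 also: cells exposed to compound for 48 hours before ATP readout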
[7] = SU-DIPG-VI glioma cell viability, MIPE4.0 library, CellTiter-Glo luminescence, qHTS (AID 1347066; cut-off not given, nearly all actives have AC50 up to about 30 µM;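 also: cells exposed to compound for 48 hours before readout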); details: CellTiter-Glo ATP luminescence
[8] = JHH-DIPG-1 glioma cell viability, MIPE5.0 library, CellTiter-Glo luminescence, qHTS (AID 1347067); details: JHH-DIPG-1 glioma viability, CellTiter-Glo ATP luminescence;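 also: cells exposed to compound for 48 hours before readout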
[9] = SU-DIPG-XXV glioma cell viability, MIPE5.0 library, qHTS (AID 1347068; cut-off not given, nearly all actives have IC50 up to about 30 µM;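 as to IC50: cells exposed to compound for 48 hours before viability readout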)
[10] = sensitizers of A549 cells to miR-34 induction, primary screen, imaging, A549 dox-inducible miR-34, nuclei and caspase counts (AID 1347080;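 active = compounds whose cell count with miR-34 switched on is under 0.7 times the count with it off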); details: A549 miR-34 inducible, Hoechst nuclei count, 48 h
[11] = modifiers of HSF1 nuclear foci, imaging, Selleck Cancer Library (AID 1347162; in the data active = plate-normalised HSF1 focus index below about 0.46); details: human cells, at 10 µM; SSMD: measured here: HSF1 foci SSMD mean; cell count: measured here: cell number; plate-normalised HSF1 focus index: stronger effect = lower value
[12] = survival rescue of mitochondrial mutant cells in low glucose, primary screen, MELAS cybrids, Rieske KO mouse fibroblasts, CellTiter-Glo (AID 1508586;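 active = mean z-score across replicates of 1.96 or higher in either the MELAS or the Rieske mutant cell line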;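 also: z relative to plate mean and SD of compound and empty wells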)
[13] = viability rescue of complex I mutant cybrids, primary screen, cell-based, galactose medium, ATP luminescence (AID 1645843;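 active = z-score of at least 1.8 in each of two replicates, scored against plate mean and spread of sample wells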;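 also: positive z means more ATP and so rescue of galactose-driven cybrid death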); details: complex I mutant cybrid cells, 72 h, stronger effect = higher value
[14] = liver-stage malaria parasite growth inhibition, primary screen, cell-based, HepG2, luciferase luminescence, HepG2 viability (AID 624349; in the data active = parasite load remaining mostly below about 12%, no sharp cut-off; inactive = mostly above about 10%;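 also: 100% = mean of DMSO negative control wells on the same plate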); details: P. berghei liver stage in HepG2, luciferase luminescence, concentration not given here; parasite load remaining: stronger effect = lower value; viability: measured here: HepG2 viability without parasites
[15] = ovarian cancer cell viability with rucaparib, profiling panel, oncology-focused library, rucaparib conditional (AID 1508598;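 active = normalized viability below 100% at a tested concentration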); details: patient-derived ovarian cancer cells, CellTiter-Glo viability, 144 h, stronger effect = lower value
[16] = stronger effect = lower value, cell number ratio, induced over uninduced
[17] = measured here: relative caspase fold change +Dox/-Dox
[18] = measured here: total cells with miR-34 induction, stronger effect = lower value
[19] = measured here: total cells without miR-34 induction
[20] = MELAS cybrid survival, CellTiter-Glo 48 h, stronger effect = higher value
[21] = Rieske KO mouse fibroblast survival, CellTiter-Glo 72 h

CN1CCN(Cc2ccc(NC(=O)Nc3ccc(Oc4cc(NC(=O)C5CC5)ncn4)cc3)cc2C(F)(F)F)CC1
active: AC50 [1] 468 nM | AC50 [2] 5900 nM | AC50 [3] 118 nM | AC50 [4] 235 nM | AC50 [5] 525 nM | AC50 [6] 417 nM | AC50 [7] 2960 nM | AC50 [8] 372 nM | IC50 [9] 417 nM

CC1(C)SCCN(S(=O)(=O)c2ccc(OCC#CCO)cc2)[C@H]1C(=O)NO
inactive: outcome [1] | outcome [2] | outcome [3] | outcome [4] | outcome [5] | outcome [6] | outcome [7] | outcome [8] | outcome [9]

COc1cc2nc(N3CCCN(C)CC3)nc(NC3CCN(Cc4ccccc4)CC3)c2cc1OC
1.51 and 1.3 and 0.404: fold change [10, 17]
672 and 5080 and 2320: cell count [10, 18]
-1.67: z-score [12, 21]
6820: cell count [11]
inactive: fold change [10, 16] 0.884 and 1.04 and 1.01 | plate-normalised HSF1 focus index [11] 1.1 | z-score [12, 20] -0.436 | z-score [13] -1.38
760 and 4890 and 2300: cell count [10, 19]
1.64: SSMD [11]
active: AC50 [1] 10500 nM | AC50 [2] 26400 nM | AC50 [3] 7430 nM | AC50 [4] 10500 nM | AC50 [5] 13200 nM | AC50 [6] 10500 nM | AC50 [7] 9350 nM | AC50 [8] 13200 nM | IC50 [9] 11800 nM

C[C@@]12O[C@@H](C[C@]1(O)CO)n1c3ccccc3c3c4c(c5c6ccccc6n2c5c31)CNC4=O
active: AC50 [1] 2950 nM | AC50 [2] 4690 nM | AC50 [3] 2960 nM | AC50 [4] 8330 nM | AC50 [5] 1320 nM | AC50 [6] 186 nM | AC50 [7] 8330 nM | AC50 [8] 1860 nM | IC50 [9] 2630 nM

C=C(C)[C@@H]1CC[C@]2(C)CC[C@]3(C)[C@H](CC[C@@H]4[C@@]5(C)CC[C@H](O)C(C)(C)[C@@H]5CC[C@]43C)[C@@H]12
inactive: outcome [1] | outcome [2] | outcome [3] | outcome [4] | outcome [5] | outcome [6] | outcome [7] | outcome [8] | outcome [9]

COc1cc(CCc2cc(NC(=O)c3ccc(N4C[C@@H](C)N[C@@H](C)C4)cc3)n[nH]2)cc(OC)c1
active: AC50 [1] 417 nM | AC50 [2] 8330 nM | AC50 [3] 18700 nM | AC50 [4] 16600 nM | AC50 [5] 235 nM | AC50 [6] 263 nM | AC50 [7] 23500 nM | AC50 [8] 13200 nM | IC50 [9] 8330 nM

Cc1ccc(O)c(C(CCN(C(C)C)C(C)C)c2ccccc2)c1 (configuration not stated)
-0.0904: z-score [12, 21]
8130 and 7320 and 11700: cell count [10, 18]
8600 and 7630 and 13400: cell count [10, 19]
96.6%: viability [14]
1.69 and 0.719 and 5.48: fold change [10, 17]
inactive: parasite load remaining [14] 53.2% | outcome [1] | outcome [2] | outcome [3] | outcome [4] | outcome [5] | outcome [6] | outcome [7] | outcome [8] | outcome [9] | fold change [10, 16] 0.945 and 0.96 and 0.87 | z-score [12, 20] -0.247 | z-score [13] -0.5

COc1ccc(-c2ccc3ncc4c(c3c2)n(-c2ccc(N3CCNCC3)c(C(F)(F)F)c2)c(=O)n4C)cn1
648: cell count [10, 19]
603: cell count [10, 18]
active: AC50 [1] 105 nM | AC50 [2] 46.9 nM | AC50 [3] 66.2 nM | AC50 [4] 18.7 nM | AC50 [5] 118 nM | AC50 [6] 52.5 nM | AC50 [7] 187 nM | AC50 [8] 235 nM | IC50 [9] 590 nM
1.48: fold change [10, 17]
-3.7: z-score [12, 21]
inactive: fold change [10, 16] 0.93 | z-score [12, 20] 0.639

NC(=O)c1ccc(N(C(N)=O)c2c(F)cccc2F)nc1-c1ccc(F)cc1F
0.736: fold change [10, 17]
-0.467: z-score [12, 21]
9290: cell count [10, 18]
10300: cell count [10, 19]
inactive: outcome [1] | outcome [2] | outcome [3] | outcome [4] | outcome [5] | outcome [6] | outcome [7] | outcome [8] | outcome [9] | fold change [10, 16] 0.9 | z-score [12, 20] -0.391

O=C(Nc1c(Cl)cncc1Cl)c1ccc(OC(F)F)c(OCC2CC2)c1
-1.74: z-score [12, 21]
1.06: fold change [10, 17]
9050: cell count [10, 19]
8020: cell count [10, 18]
inactive: outcome [1] | outcome [2] | outcome [3] | outcome [4] | outcome [5] | outcome [6] | outcome [7] | outcome [8] | outcome [9] | fold change [10, 16] 0.886 | z-score [12, 20] -0.193

CC(=O)Nc1nc(C)c(-c2ccc(Cl)c(S(=O)(=O)NCCO)c2)s1
0.869: fold change [10, 17]
3490: cell count [10, 18]
2.06: SSMD [11]
3300: cell count [10, 19]
inactive: fold change [10, 16] 1.06 | plate-normalised HSF1 focus index [11] 1.13 | z-score [12, 20] -0.084 | viability ([15]; at 0.000305 µM, OCI-C5x cells, with rucaparib 10 µM, 100% = cells with rucaparib alone) 113% | viability ([15]; at 0.000305 µM, OCI-C5x cells, without rucaparib) 119% | viability ([15]; at 0.000305 µM, OCI-P5x cells, with rucaparib 20 µM, 100% = cells with rucaparib alone) 110% | viability ([15]; at 0.000305 µM, OCI-P5x cells, without rucaparib) 117% | viability ([15]; at 0.00122 µM, OCI-C5x cells, with rucaparib 10 µM, 100% = cells with rucaparib alone) 102% | viability ([15]; at 0.00122 µM, OCI-C5x cells, without rucaparib) 126% | viability ([15]; at 0.00122 µM, OCI-P5x cells, without rucaparib) 107% | viability ([15]; at 0.00488 µM, OCI-C5x cells, with rucaparib 10 µM, 100% = cells with rucaparib alone) 109% | viability ([15]; at 0.00488 µM, OCI-C5x cells, without rucaparib) 123% | viability ([15]; at 0.00488 µM, OCI-P5x cells, without rucaparib) 112%
7480: cell count [11]
1.03: z-score [12, 21]
active: AC50 [1] 10500 nM | AC50 [2] 7430 nM | AC50 [3] 13200 nM | AC50 [4] 2090 nM | AC50 [5] 14800 nM | AC50 [6] 6610 nM | AC50 [7] 2640 nM | AC50 [8] 16600 nM | IC50 [9] 16600 nM | viability ([15]; at 0.00122 µM, OCI-P5x cells, with rucaparib 20 µM, 100% = cells with rucaparib alone) 85.2% | viability ([15]; at 0.00488 µM, OCI-P5x cells, with rucaparib 20 µM, 100% = cells with rucaparib alone) 92.4%

Reference: PubChem BioAssay
